Experimental data published in the supplement of paper PMC6555819.

tested on: VDR:RXRa (NR concentration 270 nM, RXRa partner concentration 90 nM); assay: PBM binding z-score (relative to random genomic background probes); higher = stronger binding; sequences stand for … in GC…GCGATTGACAGCGTAGAATGAAGG
Procedure: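 Protein-binding microarray (Agilent 4x180K custom design, double-stranded 60-nt probes: 5' GC cap, 34-nt variable region, 24-nt constant primer region; full probe sequence given). Purified or IVT nuclear receptor:RXRα heterodimers (3:1 NR:RXRα, mostly 270:90 nM) or homodimers were incubated for 1 h in PBS with 2% milk and no ligand, then detected with Alexa488 antibodies. Fluorescence from o1-orientation probes (~5 replicates averaged) was converted to z-scores against 500 random hg19 background probes. Variable regions are seed direct-repeat (DR0–DR5) sites, all their single-nucleotide variants and half-site ablations.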

Sequence	PBM binding z-score
CAAACTAGTTCAAGGTCAAAGTCGGTTTGTGCCA	4.92
CAATCTAGGTCACCGGAAGGTCAAAGTCCGCATG	6.01
TTGCCTAGGTCAGATCGGGCCAGTATACGCTATA	0.82
GGAACGAGGGCAAGTTGATAGCGGAGTTTGATGG	0.636
ACAGACAGGTGATGTAGGTAACTCAGGCTATCAT	-0.00251
GCTTACGGGTAAAAGGTTATAGCATGAATAGAAT	1.57
CGAACTAGGTCATTGACAGGACAGTCAATAGTAA	2.29
TCTCGGAGGACACGAAAGGTCAGAGCGCGACATC	3.45
CCGACTGGGGGAAGGTTACCATAACGCACAGCCA	0.558
TCATATAGGTAGTACAGGTGAAAGTCGGCATCTA	0.794
GCGACTGGGGCAGCAGCAGGTTACCATAACTTAA	-0.465
ACTTACGGGTCAACGAGGTTATTGCACGCGTATA	8.05
CCTCGGAGGAGAACAGGAGGTCAGAGCTGCCAGA	1.29
GCATATAGGTAATACAAGGTAAAAGTCCGATTGT	0.085
CGTCAAAGTGCAAGGTAACGTAACAGAAAGCAGC	-0.0204
ACTATTAGTTGAGACGGGGGCAACCGATAGGTTG	2.71
CGTTAAAGTTCAACTAAGGTAACGTAAAGCACGC	4.58
GCTAGTTGGTCAGTAAAAGGACACACACCGGTCG	-0.213
TAGCCTTGGTCATGCGGGCCAGTATAGTGTCGGC	-0.724
TGAATGAGGTTAAAGAGCAGGGAACGTGGCGTCG	1.4

Sequence	PBM binding z-score
CCTATTAGTTGACCATAAGGGCAACCGCAGCTCG	0.982
GCTTATAGGTAATACAAGGTGAAAGTCCGATTGT	0.401
TCTTGTAGATCAAAGGGTAAGAAAGCCGAAGCCT	0.126
AAAACAGGGTCACTAGGCCAGAGTAGGTACGAAT	4.38
TCCTGTAGATCAAAGGTTAAGAAAGCCGAAGCCT	1.44
ACTAGCAGGCCAAGTTTGGTTCACTCAAACAAAG	0.34
CCTGCTAGGTCAATCGTCAGCTAAAGCAGCTCGC	0.744
ACTAGCAAGCCAAGGGTCACTCAAGATTAGTCCG	2.68
CAAACTAGGTCAAAGGTCAAAGTCGAGCCAACCA	6.72
TTACCAAGGGGAAAGGTCGTTGATGCACGCCTTG	1.98
CCGACTGGGGCATAAGGTCACCATAAGCCAGCCC	3.15
TCTTGTAGATCAACAGAGGTTAAGAAAGTGCGCT	2.03
TCTATTAGTTGACGGGCAACCGACGAGTCCGTTT	0.671
ACAGACAGGTGAGCGAAGGTAACTCAGCTGGACG	-0.641
AATACAGGGTCATCATAGGCCAGAGTACGCACAG	5.14
CGTCCAAGGTCAGAGAGGACAGTGAATGCCGAGT	5.85
CCTAGCAGGCCAATCTGGGTCACACAAGGCTTGA	1.09
ATACCAAAGTGATCGTGAGGTCGTTGATACTAAC	2.02
TCTTTTAGATCAAGCAGGTTAAGAAAGCCTGAGT	0.762
GGAACGAGGGCAAGTTGATGGCAGAGTTTGATGG	0.912
